Screening data (PubChem)
D1 antagonist: blocks dopamine activation of the human D1 receptor; HEK293 TREx D1 cells, calcium flux, dopamine EC80; stronger effect = lower value; activity change, negative = inhibition, % at 10 µM; 360,000 tested, 3.2% active; in the data active means activity change below about -30%
Target sequence (P21728 whole entry, looked up): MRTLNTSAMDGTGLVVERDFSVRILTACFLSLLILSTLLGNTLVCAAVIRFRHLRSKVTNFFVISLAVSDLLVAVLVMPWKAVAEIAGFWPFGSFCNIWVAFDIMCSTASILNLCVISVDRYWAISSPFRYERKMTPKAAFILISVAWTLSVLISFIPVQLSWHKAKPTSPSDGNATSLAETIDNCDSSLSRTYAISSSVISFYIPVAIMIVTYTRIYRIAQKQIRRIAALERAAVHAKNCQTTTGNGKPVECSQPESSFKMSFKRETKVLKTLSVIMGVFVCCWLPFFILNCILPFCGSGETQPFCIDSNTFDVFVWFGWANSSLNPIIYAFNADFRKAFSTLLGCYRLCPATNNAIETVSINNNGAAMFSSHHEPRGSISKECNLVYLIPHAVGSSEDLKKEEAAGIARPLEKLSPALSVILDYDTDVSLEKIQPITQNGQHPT
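Allosteric or orthosteric antagonism assessed as attenuation of the calcium response to EC80 dopamine, added 180 s after compound, in induced HEK293 Trex D1 cells loaded with no-wash calcium dye.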
D3 ag: activates the human D3 dopamine receptor; P35462; D3R DiscoveRx beta-arrestin cells, luminescence, 90 min; max activation, %; 410,000 tested, 0.58% active; AID 652048; in the data active means max activation above about 30%
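Cells at 1500/well, incubated overnight, then treated with pinned compounds (dopamine as control) for 90 min at 37 degrees C. DiscoveRx reagent added for 30 - 60 minutes at room temperature; luminescence read.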
D1 potentiator: human D1 dopamine receptor positive modulation | P21728 | HEK293 TREx D1 cells, calcium flux, dopamine EC20 potentiation | potentiation, % at 10 µM | 360,000 tested, 0.036% active; in the data active means potentiation above about 30%
D1 ag: agonists of human D1 dopamine receptor | HEK293 T-REx D1 cells, calcium flux, agonist mode | activation, % at 2 µM | 360,000 tested, 1% active; in the data active means activation above about 30%
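Agonism was scored from calcium flux recorded over 180 s (1 read/s) after pintool compound addition, following a 10-cycle baseline. Cells were inducible force-coupled HEK293 TREx D1, plated overnight at 30 C and loaded with no-wash calcium dye.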
D3 antag: D3 dopamine receptor (human) antagonism; max response, negative = inhibition, %; D3R cells, DiscoveRx beta-arrestin luminescence, antagonist mode; stronger effect = lower value; 360,000 tested, 2.5% active; in the data active means max response below about -50%; inconclusive means no clear call, values can overlap the other calls
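Cells expressing the human receptor were seeded at 1500 cells/well, incubated overnight at 37 degrees C in 5% CO2, then exposed to library compounds with dopamine controls for 90 minutes at 37 degrees C before luminescent detection.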
Of the large screens only hits and unclear results are named; the others gave an inactive call; ! = not confirmed by another sample. An excerpt weighted towards active compounds, which were near 6% of everything screened.

CN1CCN(C(=O)CC23CC4CC(CC(C4)C2)C3)CC1	D3 antag -78
Cc1nnc(SCC(=O)NCC2COc3ccccc3O2)s1 (stereo unspecified)	D1 antagonist -31
Cc1nc2c(C#N)cnn2c2c1CCN2CC1CCCO1 (stereo unspecified)	D3 ag 43.1
O=C(CN1CCC(C(=O)c2ccc(F)cc2)CC1)Nc1ccccc1	D1 antagonist -56, D3 antag -81
CCn1c(SCc2nc3ccccc3s2)nc2cc(S(=O)(=O)N3CCOCC3)ccc21	none (no result: D1 antagonist, D1 potentiator, D1 ag)
COc1cccc(N2CCN(C(=O)c3ccc(Cn4c(=O)[nH]c5cc(OC)c(OC)cc5c4=O)cc3)CC2)c1	none (no result: D3 antag)
O=c1oc2cc([N+](=O)[O-])ccc2nc1/C=C(\O)c1cccc(Br)c1	D3 antag -56
CCNS(=O)(=O)c1ccc(CCC(=O)N2CCCC2)cc1	none
CCOC(=O)C(C(=O)N(C)C)c1ncc(C(F)(F)F)cc1Cl (stereo unspecified)	D1 antagonist -46, D3 antag inconclusive
CC(CN1CCN(C)CC1)OC(=O)c1ccccc1Cl (stereo unspecified)	D3 antag -52.2
COc1ccccc1NS(=O)(=O)c1cccc(C(=O)NC2CCN(Cc3ccccc3)CC2)c1	D1 antagonist -37, D3 antag -95
CCC(=O)N1CCC2(CC1)Oc1ccc(F)cc1C(=O)C21CC(c2cccnc2)=NO1 (stereo unspecified)	none
Clc1cccc(CN2CCN(Cc3ccco3)CC2)c1	D3 antag -66
CCc1ccc2[nH]c(=O)c(CN(Cc3ccc4c(c3)OCO4)Cc3nnnn3C3CCCC3)cc2c1	D3 ag 35
Cc1ccc(CS(=O)(=O)c2ncc(Cl)c(C(=O)Nc3ccc(OC(F)F)cc3)n2)cc1	D3 antag -63.3
Cc1nn(Cc2ccccc2)c2sc(C(=O)N3CCN(Cc4ccc5c(c4)OCO5)CC3)cc12	D1 antagonist -31, D3 antag inconclusive
O=C(Cn1nc(-c2ccc(Cl)cc2)ccc1=O)NCc1ccc2c(c1)OCO2	none
CCOC(=O)c1sc(NC(=O)C2CC(=O)N(c3ccccc3OC)C2)nc1C (stereo unspecified)	none
O=c1cc(CSc2ccc(Cl)cc2)nc(-c2ccccn2)[nH]1	D3 antag -53
N#Cc1c(-c2cccnc2)c2c([nH]c1=O)-c1ccccc1OC2	D1 antagonist -31.1
O=C(c1cccs1)N1CCC(c2ccccc2)C1 (stereo unspecified)	D1 antagonist -85.1, D3 antag -59.5
CCCCCCCCCCCC(=O)NC(C(=O)O)C(O)c1ccccc1 (stereo unspecified)	D1 ag 374
Cc1ccc(C)c(N2CCN(CCCNC(=O)c3nnc(Cc4ccc(F)cc4Cl)o3)CC2)c1	none (no result: D3 antag)
CCCCC/C(C=O)=C\c1ccccc1	none (no result: D1 antagonist, D1 potentiator, D1 ag, D3 antag)
COc1ccc(CN(C)CC(=O)Nc2sc3c(c2C#N)CCC3)cc1OC	D3 ag 37.1
CC(C)(C)c1ccc(C(=O)OC/C(O)=C(\C#N)c2nc3ccccc3s2)cc1	D1 antagonist -75.5
CCOC(=O)c1ccc(NC(=O)CN2CCc3ccccc3C2)cc1	D3 antag -62
CC(C)N(Cc1nc(-c2ccc(Cl)cc2)no1)C(=O)c1cccs1	none
Cc1cccc(NC(=O)COc2cccc3c2CCNC3=O)c1	none (no result: D1 antagonist, D1 potentiator, D1 ag)
COC(=O)C[C@H]1CC[C@H](NC(=O)Nc2ccccc2)[C@@H](CO)O1	none (no result: D1 antagonist, D1 potentiator, D1 ag)
COc1ccc(C)cc1NC(=O)N1CCC(CN2CCOCC2)CC1	none (no result: D3 antag)
Cc1ccccc1Oc1ccc2c(c1)[C@@H]1C[C@H]3[C@@H](C(=O)N1CC2)[C@H](C)ON3C	D3 ag 31 (no result: D1 antagonist, D1 potentiator, D1 ag)
CCCCC(=O)NNC(=S)NC(=O)CCC	D3 antag -58.1
COc1cccc(CNC(=O)[C@@H]2CCCN2C(=O)[C@@H]2CCCN2C(=O)OC(C)(C)C)c1	none (no result: D1 antagonist, D1 potentiator, D1 ag)
COc1ccc(-c2cc(C(F)(F)F)nc(N3CCN(C)CC3)n2)cc1	D3 antag -66
Cc1ccc(C2CC(C(F)(F)F)n3nc(C(=O)Nc4c(C)n(C)n(-c5ccccc5)c4=O)cc3N2)cc1 (stereo unspecified)	none
CC(C)CCNC(=O)C1CCN(Cc2cccc(OCc3ccccc3)c2)CC1	D1 ag 42
O=C(CSc1ccccc1)N1CCN(S(=O)(=O)c2ccccc2)CC1	none
Cc1ccc(S(=O)(=O)N2CCCCC2)cc1C(=O)Nc1ccc(N2CCOCC2)cc1	none
CC(C)C[C@@H]1COc2cc(N3CCSCC3)ccc2S(=O)(=O)N1	none (no result: D1 antagonist, D1 potentiator, D1 ag)
CC(C)c1ccc(CNNC(=O)c2ccccc2)cc1	none
CN(C)c1ccc(/C=C2\N=C(c3ccc(Cl)c([N+](=O)[O-])c3)NC2=O)cc1	D1 ag 34.9, D3 antag inconclusive
Cc1ccc(Oc2nnc(-c3cccs3)c3ccccc23)cc1C	D1 antagonist -31.6, D3 antag inconclusive
Cc1cc(OCC(O)CN2CCc3ccccc3C2)ccc1Cl (stereo unspecified)	D3 antag -98.1
O=[N+]([O-])c1ccc(O)c(-c2ccnc3cc(-c4ccccc4)nn23)c1	none (no result: D3 antag)
NNC(=O)c1ccccc1CO	D3 ag 33.7 (no result: D1 antagonist, D1 potentiator, D1 ag)
CCCCN1CC(COCc2ccccc2)Oc2cccc(OCc3ccc(OC)cc3)c2S1(=O)=O (stereo unspecified)	none (no result: D1 antagonist, D1 potentiator, D1 ag)
CC(C)(C)c1ccc(C(=O)NC(=S)Nn2cnnc2)cc1	D1 antagonist -32.0
C=CCOC(=O)C(C#N)c1nc2ccccc2nc1N1CCN(Cc2ccc3c(c2)OCO3)CC1 (stereo unspecified)	D1 antagonist -32
CN1CCC(OC(c2ccccc2)c2ccc(Cl)cc2)C1 (stereo unspecified)	D3 antag -74 (no result: D1 antagonist, D1 potentiator, D1 ag)
CS(=O)(=O)N(CC(=O)N/N=C/c1cc([N+](=O)[O-])ccc1Cl)c1ccccc1	none
Cn1nnnc1SCC(=O)NNC(=O)c1ccc(F)cc1	D3 antag -57
CC(=O)c1ccc(CCCc2ccc(C(C)=O)cc2)cc1	D3 antag inconclusive (no result: D1 antagonist, D1 potentiator, D1 ag)
C/C(=N\NC(N)=S)C1=CCC2C3CC[C@H]4CC(O)CC[C@]4(C)C3CC[C@]12C (stereo partly specified)	none
COc1cccc(OCC(O)CN2CCC(C)CC2)c1 (stereo unspecified)	none
CC(=O)c1cccc(-c2ccc3c(=O)[nH]c(Nc4ccccc4)cc3c2)c1	D3 ag 30.6 (no result: D1 antagonist, D1 potentiator, D1 ag)
Cc1ccccc1-c1cc(C(=O)Nc2sc(C(=O)OC(C)C)c(C)c2C#N)c2ccccc2n1	D3 antag -68.4
Cc1cccc(C(=O)Nc2cccc(C(=O)Nc3cc(C)ccn3)c2)c1	none
CCCCc1nc(N2CCN(C(=O)c3ccco3)CC2)c(C#N)c2c1CCCC2	none
